Experimental data as given in PubChem BioAssay AID932 (The Scripps Research Institute Molecular Screening Center, 2007).
The campaign covered roughly 200,000 compounds. About 5,100 (2.5%) were called active. The sample holds actives, similar compounds and a random draw of the others, so the mix is not that of the screen. Unmarked numbers belong to inactive results.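 Rule for the calls: active = activation above the screen-wide mean activation plus 3 SD (cut at about 130% in these data); inactive = the rest.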

Experiment: STAT1 signaling activators, primary screen, cell-based, HTS, luciferase reporter (AID 932);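 note: raw ratio to IFN-gamma control signal so 100% means no change and 0% no light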
Conditions: NIH 3T3 STAT1-luciferase reporter, IFN-gamma, luminescence; at 5.5 µM; active compounds read high; 100% = IFN-gamma alone, no compound

In order of falling activation (% of control):
1. Cc1ccc(NC(=O)C(=O)NCc2ccco2)c(C)c1  126%
2. CC(C)(C)C1CCc2c(sc3nc(SCC(N)=O)nc(N)c23)C1 (stereo not drawn)  123%
3. O=C(O)c1ccc(NC(=O)c2cn(-c3ccccc3)nc2-c2ccc(Cl)cc2)cc1  122%
4. O=C(/C=C/NCc1ccc(F)cc1)c1ccccc1  117%
5. Clc1ccc(-c2ncc3ccccn23)c(Cl)c1  112%
6. COc1ccc(-c2csc(Nc3ccc(O)cc3)n2)cc1  110%
7. O=C(CSc1nnnn1-c1ccc(O)cc1)N1N=C(c2ccc3ccccc3c2)CC1c1ccccc1 (stereo not drawn)  110%
8. Cc1cc(O)ccc1-c1cnc2ccccc2n1  108%
9. Cc1cc(C)n2nc(C(=O)N3CCN(Cc4ccc5c(c4)OCO5)CC3)nc2n1  108%
10. CC(=O)c1cnc(SCC(=O)O)nc1C  108%
11. O=C(O)Cc1sc(-c2ccccc2)nc1-c1cccs1  108%
12. CN(C)S(=O)(=O)c1ccc(N2CCCC2=O)c([N+](=O)[O-])c1  108%
13. CCOC(=O)c1c(NC(=S)NC(=O)/C=C/c2cccs2)sc(C)c1C  105%
14. Cc1cccc(S(=O)(=O)CC(=O)Nc2nc(-c3ccccc3)cs2)c1  105%
15. CCNC(=O)CC1C(=O)N(c2ccc(OC)cc2)C(=S)N1CCc1ccncc1 (stereo not drawn)  105%
16. O=C(Nc1ccncc1)c1c(F)cccc1F  105%
17. CC(C)(C)NC(=O)NC(=O)COC(=O)C1(C)CC1(Cl)Cl (stereo not drawn)  104%
18. CCOC(=O)c1cnc2[nH]c3ccccc3n2c1=O  104%
19. O=C(O)CCCCCNc1ncnc2ccc(Br)cc12  104%
20. O=C(/C=C\NCC(=O)c1ccccc1)c1ccccc1  104%
21. COc1ccc2nc(Nc3nc(-c4cc5ccccc5oc4=O)cs3)sc2c1  103%
22. COc1ccc2nc(NC(=O)[C@@H]3CCCN3C(=O)c3cccs3)sc2c1  103%
23. CC(C)(C)NC(=O)NC(=O)COC(=O)Cc1ccc(Cl)cc1Cl  103%
24. Cc1ncc(CC(=O)n2cc(C(=O)c3cc(Cl)ccc3O)cn2)s1  103%
25. Cc1ccc(OCCOCCOc2ccc(Br)cc2/C=N\NC(=O)c2ccncc2)cc1  102%
26. CCOC(=O)/C(=N\Nc1ccccc1[N+](=O)[O-])c1csc(Nc2ccccc2)n1  102%
27. OC1CCCN(c2ncnc3c2nnn3Cc2c(F)cccc2Cl)C1 (stereo not drawn)  102%
28. COc1ccc(OC)c(Nc2nc(-c3ccc(O)c(O)c3)cs2)c1  102%
29. CCCC(=O)Nc1nc2ccc(NC(=O)c3c(F)c(F)c(OC)c(F)c3F)cc2s1  102%
30. O=C1CSC(c2ccccc2)N1c1nc(-c2ccc(Cl)cc2Cl)cs1 (stereo not drawn)  102%
31. CCC(=O)N1c2ccc(S(=O)(=O)CCC(=O)N3CCN(c4ccccc4)CC3)cc2CC1C (stereo not drawn)  101%
32. Cc1ccc(NC(=O)Cn2c(=O)n(CCC(=O)NC3CCN(Cc4ccccc4)CC3)c(=O)c3ccccc32)cc1  101%
33. COC(=O)c1cc(NC(=O)C2C3C=CC(C3)C2C(=O)O)cc(C(=O)OC)c1 (stereo not drawn)  101%
34. CCOC(=O)c1c(CN(C)C)n(-c2ccccc2)c2cc(Br)c(O)cc12  101%
35. Cc1[nH][nH]c(=O)c1C(c1ccc2c(c1)OCO2)c1c(C)[nH][nH]c1=O  101%
36. O=C(O)c1ccn(COc2ccc(Br)cc2)n1  101%
37. Cn1cccc1C(C#N)c1ccccc1C#N (stereo not drawn)  100%
38. O=C(Cn1nnc(-c2ccccc2)n1)NCc1ccccc1  100%
39. CN1C(=O)c2ccc(NC(=O)C3CCCCC3)cc2C1=O  99.6%
40. CC(=O)NS(=O)(=O)c1ccc(NC(=O)C2C3C=CC(C3)C2C(=O)O)cc1 (stereo not drawn)  99.5%
41. Nc1nc(SCC(=O)NCCN2CCOCC2)nc2sc3c(c12)CCC3  99.3%
42. O=C(O)c1ccc(NC(=O)C2CCCCC2)cc1  99.3%
43. N#Cc1ccc(OCc2nnc(-c3ccc([N+](=O)[O-])cc3)o2)cc1  99.1%
44. CC(=O)Nc1ccc(S(=O)(=O)Nc2nc(-c3ccc(C(C)(C)C)cc3)cs2)cc1  99%
45. Cc1noc(C)c1S(=O)(=O)Nc1ccc(C(=O)N2CCN(c3ccc(F)cc3)CC2)cc1  98.8%
46. NC(=O)c1ccc(CN2CCC(Cc3ccccc3)CC2)cc1  98.6%
47. Cc1cccc(NC(=O)c2cc(N3C(=O)CCC3=O)ccc2Cl)n1  98.4%
48. CCNC(=O)N1c2ccccc2Sc2ccccc21  98%
49. COc1ccccc1-n1c(=S)[nH]c2c(sc(=S)n2-c2ccc(C)cc2C)c1=O  97.7%
50. Cc1ccc(C)n1NC(=O)c1ccc([N+](=O)[O-])cc1  97.7%
51. Cc1cccc(NC(=S)N(CCN(C)C)C(C)c2ccco2)c1 (stereo not drawn)  97.6%
52. O=C(NCc1cccnc1)c1cccc(-c2cc3ccccc3oc2=O)c1  97.6%
53. CC(=O)Nc1ccc(/C(C)=N/NC(=O)CN(c2ccccc2Br)S(C)(=O)=O)cc1  97.6%
54. Cc1ccc(NC(=O)c2oc(=O)c3ccccc3c2-c2ccccc2)c(C)c1  97.1%
55. Cc1ccc(S(=O)(=O)N2CCOCC2)cc1C(=O)OC1CCCCC1=O (stereo not drawn)  97%
56. COc1cccc(C(=O)Nc2cccnc2)c1OC  96.6%
57. CCS(=O)(=O)Nc1cccc(-c2cc(-c3ccccc3)c3cc(C)ccc3n2)c1  96.5%
58. Cc1ccccc1-c1nnn(CC(=O)c2ccc(S(=O)(=O)N3CCCC3)cc2)n1  96.4%
59. Cc1ccccc1N(C(=O)Cc1cccs1)C(C(=O)NC1CCCCC1)c1cn(C)nc1C (stereo not drawn)  96.2%
60. CN(CC(=O)NCCc1ccccc1)S(=O)(=O)c1cnc[nH]1  95.9%
61. Cc1cccc(NC(=O)c2ccccc2NC(=O)C(C)(C)C)n1  95.8%
62. CC(=O)Nc1ccc(-c2csc(NC(=O)Nc3ccccc3)n2)cc1  95.7%
63. O=C(Nn1c(-c2ccccc2)nc2ccccc2c1=O)c1ccc([N+](=O)[O-])cc1  95.4%
64. CCn1nc(C(=O)OCC(=O)N2c3ccccc3CC2C)c2ccccc2c1=O (stereo not drawn)  94.7%
65. CCOc1cc(NC(=S)NCc2ccco2)c(OCC)cc1NC(=O)c1ccco1  94.2%
66. O=C(O)Cc1sc(-c2ccc(C(=O)O)cc2)nc1-c1ccccc1  93.7%
67. COc1cc(OC)cc(-c2nnc(SCC(=O)Nc3ccc(C(=O)O)cc3)s2)c1  92.8%
68. Cc1cccc(-n2cnc(C(=O)NNC(=S)Nc3ccccc3)c2)n1  92%
69. COc1ccc(CCNC(=O)COC(=O)/C=C/c2cccs2)cc1OC  90.8%
70. O=C(Nc1cccc(F)c1)c1coc(=O)c(Br)c1  89.3%
71. COc1ccc(CCNc2nc(-c3cccc(NC(C)=O)c3)cs2)cc1OC  88.5%
72. O=C(NCCCN1CCN(c2ccc(F)cc2)CC1)Nc1ccc([N+](=O)[O-])cc1  88.3%
73. CCc1nc(C)cn1S(=O)(=O)c1cc([N+](=O)[O-])ccc1Cl  87.5%
74. N=C1C(=O)OCC1c1ccccc1NC(=O)CN1CCCCC1 (stereo not drawn)  86.4%
75. COc1ccc(CCNC(=O)c2ccc(CS(=O)(=O)c3ccc(Br)cc3)o2)cc1OC  84.6%
76. CCOC(=O)C1=C(CC)OC(N)=C(C#N)C1c1ccc(F)cc1F (stereo not drawn)  76.9%
77. O=c1oc2ccccc2cc1-c1cn(-c2ccccc2)c(=S)[nH]1  28.6%

With `CC(=O)Nc1cccc(-c2cnc3ccccc3n2)c1` the activation (% of control) was 159% (active).
With `CC(=O)Nc1cccc(-c2csc(Nc3cccc(C)n3)n2)c1` the activation (% of control) was 175% (active).
In the case of `CCOC(=O)c1sc(=NC(=O)/C=C/c2cccs2)n(C)c1C`, the activation (% of control) is reported as 140% (active).
In the case of `CCCC(=O)N1c2ccc(-c3csc(N)n3)cc2CC1C` (stereo not drawn), the activation (% of control) is reported as 150% (active).
For `COc1ccc2nc(Nc3nc(-c4ccncc4)cs3)sc2c1`, the activation (% of control) was 140% (active).
With `COc1ccc(Nc2nc(-c3ccccc3)cs2)cc1` the activation (% of control) was 142% (active).
With `NS(=O)(=O)c1ccc(Nc2nc(-c3ccccc3)cs2)cc1` the activation (% of control) was 131% (active).
For `Nc1ncc(-c2cc3ccccc3oc2=O)s1`, the activation (% of control) was 166% (active).
For `Cc1cccc(NC(=O)c2ccc3ccccc3n2)n1`, the activation (% of control) was 131% (active).
For `C=C(C)CSc1nc(N)c2c3c(sc2n1)CCC3`, the activation (% of control) was 135% (active).
In the case of `Cc1ccc(NN=C2C(=O)OC(C)(C)OC2=O)c(C)c1`, the activation (% of control) is reported as 132% (active).
For `CC(C)(C)NC(=O)Cn1nnc(-c2ccccc2Cl)n1`, the activation (% of control) was 142% (active).
In the case of `CC(C)COC(=O)c1ccc(NC(=O)C2C3C=CC(C3)C2C(=O)O)cc1` (stereo not drawn), the activation (% of control) is reported as 138% (active).
With `NC(=O)Cc1ccc2sc(-c3ccccc3)nc2c1` the activation (% of control) was 180% (active).
With `Cc1cccc(-n2cnc(C(=O)Nc3cccnc3)c2)n1` the activation (% of control) was 140% (active).
In the case of `CSc1nc2ccc(NC(=O)c3c(F)cccc3F)cc2s1`, the activation (% of control) is reported as 145% (active).
For `O=C(Nc1cc2ccccc2oc1=O)C1CCCCC1`, the activation (% of control) was 149% (active).
For `Clc1ccc(-c2cc(C3CCNCC3)[nH]n2)c(Cl)c1`, the activation (% of control) was 135% (active).
For `Cc1ccc(N/C=C/C(=O)c2ccccc2)cc1C`, the activation (% of control) was 142% (active).
For `O=C(c1cnn(-c2ccc(Cl)cc2)c1)c1ccccc1O`, the activation (% of control) was 137% (active).
In the case of `O=C(Nn1c(SCc2ccc([N+](=O)[O-])cc2)nc2ccccc2c1=O)c1ccc(F)cc1`, the activation (% of control) is reported as 150% (active).
